Structures are written as SMILES. This is part of a sample that, as a whole, favours compounds with a hit. Of some 83,000 tested, about 20% had one in any assay.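 Activity criterion: percent growth below 10, measured after cells in 96-well plates were exposed to a single compound concentration for 48 hours.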 Unmarked numbers belong to inactive results. The source made the active and inactive calls.

For the experiment, the system named is MDA-MB-468 breast. In words: NCI-60 one-dose screen, 48 h (100 = growth as untreated, 0 = no growth, -100 = all killed). Conditions: 10 µM unless noted.
For the molecule `COc1ccc(/C=C/C(=O)NCC(C)O)cc1` (stereo not given), the growth is 94.2%.
With `COc1ccc(C(=O)C(C)C)c2ccccc12` the figure was 102%; with `CCOC(=O)CSc1nc2ccccc2c(=O)n1Cc1ccc(S(N)(=O)=O)cc1`, 105%; with `c1ccc2c(c1)Nc1ccncc1S2`, 107%.
The figure for `CCOC(=O)CN1/C(=N/c2sc3c(c2C(=O)OCC)CCN(C(=O)OCC)C3)SC(=O)/C1=C\C(=O)OC` is 79.6%; for `COc1ccc(CCN2CCC(CN(C)Cc3cnn(-c4ccccc4)c3)CC2)cc1` it is 19%.
Consider `Cc1ccc(C(=O)c2sc3nc4c(cc3c2N)CCCC4)c(C)c1`, for which the growth was 32.3%.
Regarding `CCCCNC(=O)Oc1ccc(/C(=C(/CC)Cc2ccccc2)c2ccc(OCCN3CCCCCC3)cc2)cc1`, the growth is 6.65% (active).
With `NC(=O)SCC(=O)NNc1ccccc1` the figure was 92.9%.
Regarding `CCCCCCCCO/N=C\c1c2c(O)c3c(O)c(C)c4c(c3c1O)C(=O)C(C)(O/C=C\C(OC)C(C)C(OC(C)=O)C(C)C(O)C(C)C(O)C(C)/C=C\C=C(\C)C(=O)N2)O4` (stereo not given), the growth is 3.49% (active).
With `COc1ccc(S(=O)(=O)NCCNc2nccc(-c3c(-c4cccc(N)c4)nc4sccn34)n2)cc1` the figure was 88.5%; with `CC(C)c1c(C(=O)c2ccccc2)c(-c2ccccc2)c(-c2ccc(F)cc2)n1CC[C@@H](O)C[C@@H](O)CC(=O)O`, 39.2%; with `Cn1cccc1-c1nc2c3c(ccc2[nH]1)C(=O)c1ccccc1C3=O`, 10.9%.
With `CCN(CC)c1ccc(-c2cc(-c3cc(OC)c(OC)c(OC)c3)nc(N3CCC(O)CC3)c2C#N)cc1` the figure was -48.2% (active).
The figure for `Cc1ccc(-c2nc3ccc(Cl)cc3c(=O)n2N2C(=O)CSC2c2ccccc2Cl)cc1` (stereo not given) is 107%.
With `O=C1NC(=C(Cl)Cl)/C(=N/S(=O)(=O)N2CCC(C3(C(F)(F)F)N=N3)CC2)N1`, the growth is 32.7%.
The figure for `CC(C)(C)c1cc(O)c(C(C)(C)C)cc1O` is 66.2%; for `S=C(NCc1ccccc1)N1CCC(CCCC2CCN(C(=S)NCc3ccccc3)CC2)CC1` it is 69.1%.
The figure for `CC(C)(C)n1cc(-c2ccnc(NCCCNS(=O)(=O)c3ccc(F)cc3)c2)c(-c2cccc(F)c2)n1` is 53.2%; for `Cn1c(-c2nonc2NC(=O)c2ccc(F)cc2)nc2ccccc21` it is 99.5%.
The figure for `Cc1c(Cl)cccc1NC(=O)c1sc2nc3c(cc2c1N)CN(Cc1ccccc1)CC3` is 29.1%.
`CC1(C)CC[C@]2(C(=O)N3CCCNCC3)CC[C@]3(C)C(=CC[C@@H]4[C@@]5(C)CCC(=O)C(C)(C)[C@@H]5CC[C@]43C)[C@H]2C1`: the growth is 106%.
For `C=C1C(=O)O[C@H]2[C@H]1CC/C(Cn1cc(CNCCc3c[nH]c4ccccc34)nn1)=C\CC[C@@]1(C)O[C@@H]21`, the growth is 37.3%.
The figure for `O=C(C[C@@]1(O)C(=O)Nc2c(Cl)ccc(Cl)c21)c1ccc(C2CC2)cc1` is -4.24% (active); for `COc1cc(F)c(/C=C/c2cc(/C=C/c3cc(OC)c(OC)cc3F)n(-c3cc(F)cc(F)c3)n2)cc1OC` it is -37.6% (active); for `O=C(NO)c1ccc(-n2nc(-c3ccccc3)c3ccccc32)cc1` it is 52.9%.
With `O=C(Nc1ccc(N=Nc2ccccc2)cc1)c1cccc2ccccc12` the figure was 41.9%; with `O=C1c2c(c3c4cccnc4[nH]c3c3ccc4ccccc4c23)C(=O)N1CCN1CCCCC1`, 29.4%.
The figure for `O=C(c1nn(-c2ccccc2)c2c1CC(NCc1ccc(F)cc1)CC2)N1CCCCC1` (stereo not given) is 97%.
In the case of `CC1(C)CC2=C3C=C[C@@H]4[C@@]5(C)CCC(=O)C(C)(C)[C@@H]5CC[C@@]4(C)[C@]3(C)CC[C@@]2(C(=O)O)C[C@H]1O`, the growth was 40.3%.
In the case of `C=CCOc1ccc2c(c1)CC[C@@H]1[C@@H]2CC[C@@]2(C)[C@H]1CC[C@]2(C)O`, the growth is 81.2%.
With `COc1ccc2[nH]c(-c3ccccc3)cc2c1` the figure was 96.9%; with `O=C(Nc1ccc(Cl)cc1)Nc1nc2ccc(OC(F)(F)F)cc2o1`, 89%.
For the molecule `COc1cc(Nc2nc3ccccc3cc2C(=O)Nc2ccc(F)c(F)c2)cc(OC)c1OC`, the growth was 4.15% (active).
With `Cc1c(C(=O)C(SC(=S)N2CCOCC2)SC(=S)N2CCOCC2)nnn1-c1ccc([N+](=O)[O-])cc1` the figure was 92.7%.
The figure for `CCN(C(=O)c1cc2ccccc2[nH]1)[C@H]1CCC[C@@H](NCc2ccc(OC)cc2)C1` is 80.7%; for `NC(N)=Nc1nc2ccccc2n2c1nc1ccccc12` it is 35.1%; for `Fc1cc(-c2ncc(-c3cc(F)c(F)c(F)c3)c(NC3CCCCCC3)n2)cc(F)c1F` it is 99%.
The figure for `C=C(C)[C@@H]1CC[C@]2(C)[C@H](CC=C3[C@@H]4[C@@H](C)[C@H](C)CC[C@]4(C(N)=O)CC[C@]32C)[C@@]1(C)CCC#N` is 0.182% [100 µM] (active); for `CCOC(=O)c1c(C)nc2ccccc2c1/C=C/c1ccccc1` it is 24.7%.

Values taken from PubChem BioAssay (NCI).
